Sampled rows, rich in hits. Any-hit rate of the full collection: about 6.1%.
RORgamma inh = ROR gamma (mouse) transcription inhibition | P51450 | Drosophila S2 Gal4-RORgamma UAS-luciferase reporter, 20 h | Potency, µM (series often up to 53.6 µM), without a hit: at the top dose activity change, negative = inhibition, hits mostly inhibitors | actives 5.4% (n = 310,000); further: on the % scale 0 is the no-effect control and ±100 the full control effect; nearly all actives have a fitted effect of over 60% in size
Target sequence (P51450 whole entry, looked up, the tested form may be a part): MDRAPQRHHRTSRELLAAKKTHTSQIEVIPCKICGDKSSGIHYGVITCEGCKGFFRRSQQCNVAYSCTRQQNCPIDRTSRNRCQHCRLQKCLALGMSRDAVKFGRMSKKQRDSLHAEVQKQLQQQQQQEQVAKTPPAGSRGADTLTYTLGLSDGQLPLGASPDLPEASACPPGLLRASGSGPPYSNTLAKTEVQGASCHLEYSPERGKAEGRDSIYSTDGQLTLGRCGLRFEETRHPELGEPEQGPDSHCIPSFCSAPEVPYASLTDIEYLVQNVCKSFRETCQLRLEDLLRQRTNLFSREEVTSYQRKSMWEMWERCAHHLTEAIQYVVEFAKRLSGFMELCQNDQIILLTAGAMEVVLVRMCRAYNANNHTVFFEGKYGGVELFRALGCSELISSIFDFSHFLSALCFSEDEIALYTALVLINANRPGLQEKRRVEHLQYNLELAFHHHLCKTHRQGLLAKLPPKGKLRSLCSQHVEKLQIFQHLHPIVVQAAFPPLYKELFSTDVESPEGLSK
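Schneider cells (Drosophila), stable Gal4 DBD–ROR gamma + UAS-luc; 1 hr cmpd preincubation; Cu2+ induction 700 uM final; 20 hr ambient; luminescence.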
S2 tox = reduces viability in counter-screen for ATXN expression inhibitors. actives 0.49% (n = 400,000). Potency, µM (top dose mostly 56.7 µM), actives largely listed as cytotoxic. S2 cells (HEK-293 line with an ATXN2-luciferase reporter) viability, CellTiter-Fluor protease fluorescence, 24 h. AID 651635; further: nearly all actives have a fitted effect of over 40% in size
HepG2 tox = counter-screen for TGF-b inhibitors: cytotoxicity in HepG2 cells | HepG2 CAGA-GFP viability, ATP luminescence, 18 h | actives 0.76% (n = 410,000) | Potency, µM (highest dose often 46.1 µM), for inactives: at the highest dose activity change, negative = cytotoxicity, most hits filed as cytotoxic | AID 588856
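CellTiter-Glo luminescence gave cytotoxicity after 18 hours at 37 degrees C. The cells were HepG2 CAGA-GFP in 1% FBS DMEM, stimulated with 500 pg/mL TGF-beta after compound addition. %Activity was normalised to no-cell wells (complete cell-killing) and DMSO (no toxicity), and curves were fitted and classified.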
ATXN2 expr inh = ATXN2 expression inhibition; Potency, µM (titrated, usually from 57 µM), without a hit: top-dose activity change, negative = inhibition, most hits filed as inhibitors; actives 0.72% (n = 360,000); HEK-293 ATXN2-luciferase reporter, luminescence, 24 h; AID 1745845; further: on the % scale 0 is the no-effect control and ±100 the full control effect; nearly all actives have a fitted effect of over 55% in size
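ATXN2-luciferase reporter cells (luciferase flanked by upstream and downstream ATXN2 gene portions) were treated 24 h at 37 °C with compounds at up to 57 uM. SteadyGlo luminescence gave expression; GF-AFC fluorescence gave viability.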
Gal4-VP16 FLuc = Gal4-VP16 reporter inhibition counter-screen. Drosophila S2 Gal4-VP16 UAS-luciferase, luminescence, 20 h. Potency, µM (series often up to 53.6 µM), for inactives: at the highest dose activity, negative = inhibition, hits mostly inhibitors. actives 3.5% (n = 310,000);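 further: Gal4-VP16 expression switched on by copper sulfate through the metallothionein promoter; on the % scale 0 is the no-effect control and ±100 the full control effect; nearly all actives have a fitted effect of over 50% in size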
TGFb SMAD3 inh = inhibitors of TGF-b signaling | HepG2 CAGA-GFP TGF-b/SMAD3 reporter, GFP fluorescence, 18 h; TGF-beta stimulated, 500 pg/mL final | actives 1.2% (n = 410,000) | Potency, µM (doses to about 46.1 µM), without a hit: at the highest dose activity, negative = inhibition, most hits filed as inhibitors; further: on the % scale 0 is the no-effect control and ±100 the full control effect; nearly all actives have a fitted effect of over 65% in size
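Cell-based qHTS in HEPG2 carrying a CAGA-GFP Smad reporter; compounds added before 500 pg/mL final TGF-beta, 18 h incubation at 37 degrees C, GFP fluorescence quantified per cell by imaging cytometry.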
* marks the source's active call; other numbers are inactive results; i = inactive; ? = inconclusive; . = no result given; [ ] = another dose, or the depositor's remark. The call rests on the fitted dose curve; in most records, active means well fitted curve in the direction sought with a large enough effect; inconclusive means small, poorly fitted or top-dose-only effect, or another doubt; inactive means no such curve, though single readings can be large; an effect the other way counts as inactive or inconclusive. Potency means the concentration at half of the fitted maximal effect.

SMILES	RORgamma inh	S2 tox	HepG2 tox	ATXN2 expr inh	Gal4-VP16 FLuc	TGFb SMAD3 inh
Cc1nn2c(N3CCN(C)CC3)c3c(nc2c1-c1ccccc1)CCCC3	-10%	20µM*	-18%	?	3%	-10%
Cc1ccccc1C(=O)NNC(=S)NC(=O)c1ccc(Cl)cc1Cl	?	i	-16%	-9%	-1%	?
Nc1ccc(C(=O)Nc2nc3ccccc3s2)cc1	?	i	-11%	4%	?	-4%
CCOC(=O)N1CCN(C(=O)CCCCCn2c(=S)[nH]c3ccsc3c2=O)CC1	11µM*	i	6%	-7%	?	19%
CCNC(=S)NNC(=O)c1cccnc1	-2%	i	7%	-3%	-5%	18%
Cc1ccc(C)c(Nc2nn3c(=O)c4ccc(C(=O)N(C)Cc5ccccc5)cc4nc3s2)c1	.	.	-27%	.	.	?
Cc1nc2c(-c3ccc(F)cc3)c(C)[nH]n2c(=O)c1Cl	11µM*	i	-48%	-32%	11µM*	?
CC(=O)c1cccc(NCc2ccccc2-c2nnc(-c3ccccc3)o2)c1	.	i	0%	41%	.	11%
O=S(=O)(NCCc1nnc2ccc(SCc3cccc(Cl)c3)nn12)c1ccccc1	.	.	-29%	.	.	?
O=C(CSc1nc(-c2ccccc2)[nH]c1-c1ccccc1)Nc1ccc2c(c1)OCO2	.	?	-47%	20µM*	.	11µM*
CC(O)C(NS(=O)(=O)c1ccc(Cl)cc1)C(=O)OCC(=O)c1ccc2c(c1)NC(=O)CO2 (stereo not given)	.	?	9%	-14%	.	-2%
Cc1ccc(-c2ccc(/C=N\NC(=O)C3C(=O)NCC3c3ccccc3)o2)cc1Cl (stereo not given)	?	?	-111%	?	20µM*	?
Cc1ccc(-c2noc(CN(C3CCCCC3)S(=O)(=O)c3ccc(Cl)cc3)n2)cc1	.	.	-5%	.	.	-18%
COc1cc(OC)c(NC(=S)NCc2ccc(F)cc2)cc1Cl	?	i	-24%	-16%	-27%	-14%
Cc1ccc(S(=O)(=O)NC(=S)NC2CCCCC2)cc1	3.2µM*	i	3%	-6%	14µM*	-18%
NNc1nc(-c2ccccc2)c2cc(Cl)ccc2n1	13µM*	i	-11%	-18%	-24%	13%
O=C(O)c1cccc(NC(=S)N/N=C/c2ccccc2OCc2ccc(Br)cc2)c1	13µM*	?	-22%	23%	-6%	-23%
NC(=S)N=Nc1c(O)[nH]c2ccc(F)cc12	4.5µM*	i	-32%	5%	?	-27%
O=C(Nc1nccs1)c1ccc(S(=O)(=O)NCc2cccs2)cc1	?	i	10µM*	17%	?	?
CC(C)c1ccc2[nH]c(O)c(N=NC(=O)c3cccc(S(=O)(=O)Nc4ccccc4Cl)c3)c2c1	16%	i	-12%	-18%[11.3 µM]	-12%	9%
N#Cc1cccnc1N1CCN(C(=O)c2cccc3c2C(=O)c2ccc(Cl)cc2S3(=O)=O)CC1	.	20µM*	-2%	?	.	3%
Cc1ccc2nc(C(O)C(O)c3nc4ccc(C)cc4[nH]3)[nH]c2c1 (stereo not given)	7.1µM*	i	-19%	21%	7.9µM*	-8%
Cc1nc(SCC(=O)Nc2ccccc2)c2oc3ccccc3c2n1	11%	?	12%	-36%	-8%	6%
C/C(=N\NC(=O)c1ccccc1C)c1cccc([N+](=O)[O-])c1	-15%	i	-15%	5%	21%	-18%
Cc1nnc2n(Cc3ccccc3)c(=O)c3c4c(sc3n12)CCCC4	11µM*	.	.	.	?	.
Cc1onc(-c2ccccc2)c1C(=O)Nc1nnc(N2CCCCCC2)s1	?	i	-9%	3%	0.35µM*	-3%
CCCCc1ccc(NC(=O)COc2ccc(C(=O)Nc3ccccc3OC)cc2)cc1	-17%	.	.	.	-25%	.
Cc1cnc(SCC2CCCO2)nc1C1CCCN(C(=O)c2ccc(S(N)(=O)=O)cc2)C1 (stereo not given)	.	i	.	.	.	.
CC(=O)c1c(N2CCN(c3cccc(Cl)c3)CC2)nc(=S)n(-c2ccccc2)c1C	20µM*	i	-5%	-5%	?	6%
CCOc1ccccc1Oc1ncnc2c1oc1ccccc12	.	?	-4%	7%	.	-1%

Screens from PubChem BioAssay.
